Some test systems named below: NCI-H23 lung; NCI-H322M lung; HOP-62 NSCLC; NCI-H460 lung; HOP-92 NSCLC; NCI-H522 lung; A549/ATCC NSCLC; 786-0 renal; COLO 205 colon; DU-145 prostate; K-562 leukemia; MALME-3M melanoma; MDA-MB-231 breast; RXF 393 renal; SF-268 CNS; SF-295 CNS; SF-539 CNS; UACC-257 melanoma; M14 melanoma; HCT-15 colon.
Assay in all cases: NCI-60 one-dose screen, 48 h (100 = growth as untreated, 0 = no growth, -100 = all killed)
Holding throughout (settings): 10 µM unless noted

We go through six molecules from PubChem BioAssay (NCI).

This is part of a sample that, as a whole, favours compounds with a hit. Of some 83,000 tested, about 20% had one in any assay.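 96-well plates, one dose, 48 hours. Percent growth reported; active if below 10.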 A number with no mark means an inactive call. The source made the active and inactive calls.

Take `CCOc1ccc2c(c1)CN(Cc1ccc(Cl)cc1)CO2`: the growth in the assay on NCI-H23 lung is 80.8%; with NCI-H322M lung, 69.1%; with HOP-62 NSCLC, -7.93% (active); in the assay with NCI-H460 lung, 40.1%; with HOP-92 NSCLC, 43.4%; with NCI-H522 lung, 72.9%. In addition, the growth in the assay with A549/ATCC NSCLC was 18.7%; in the assay with 786-0 renal it was 6.53% (active); with COLO 205 colon, 76.7%; in the assay with DU-145 prostate it was 38.3%; in the assay on K-562 leukemia it was 57.2%; with MALME-3M melanoma it was 30.1%. Further, the growth in the assay on MDA-MB-231 breast is 35.2%; in the assay on RXF 393 renal, -3.87% (active); in the assay with SF-268 CNS, 24.9%; with SF-295 CNS, -7.02% (active); with SF-539 CNS it was 1.31% (active); with UACC-257 melanoma, 70.9%. In addition, the growth in the assay with M14 melanoma is 55.6%; in the assay on HCT-15 colon, 70%.
As for `CCOC(=O)c1c2c(c(C)n1Cc1ccc(OC)cc1)-c1oncc1CC2`, the growth is 87.7% with NCI-H23 lung; 78.5% in the assay with NCI-H322M lung; 62% with HOP-62 NSCLC; 99.1% with NCI-H460 lung; 60.6% in the assay on HOP-92 NSCLC; 99.3% in the assay on NCI-H522 lung. For the same molecule, the growth with A549/ATCC NSCLC is 84.8%; with 786-0 renal, 79.6%; in the assay on COLO 205 colon, 137%; in the assay on DU-145 prostate it was 96%; in the assay on K-562 leukemia, 92%; with MALME-3M melanoma, 125%. For the same molecule, the growth is 115% with MDA-MB-231 breast; 88.1% with RXF 393 renal; 81.5% in the assay on SF-268 CNS; 91.3% in the assay on SF-295 CNS; 79.5% in the assay on SF-539 CNS; 106% with UACC-257 melanoma. The growth was 121% in the assay on M14 melanoma and 91.3% in the assay on HCT-15 colon.
Turning to `COc1ccccc1CNC(=O)C1c2ccccc2C(=O)N(CC(C)C)C1c1cccs1` (stereo not given), the growth with NCI-H23 lung is 76.6%; in the assay with NCI-H322M lung, 69.8%; with HOP-62 NSCLC it was 62.6%; in the assay on NCI-H460 lung, 55.6%; in the assay with HOP-92 NSCLC, 76%; in the assay on NCI-H522 lung, 41%. Also, the growth with A549/ATCC NSCLC was 60.7%; with 786-0 renal, 75.1%; in the assay on COLO 205 colon, 46.1%; with DU-145 prostate, 71.2%; in the assay on K-562 leukemia, 16.4%; in the assay on MALME-3M melanoma, 46.4%. Moreover, the growth in the assay on MDA-MB-231 breast is 19.6%; in the assay on RXF 393 renal, -2.16% (active); in the assay on SF-268 CNS, 65.7%; in the assay on SF-295 CNS it was -33.5% (active); with SF-539 CNS, 63.4%; in the assay with UACC-257 melanoma it was 96.2%. Moreover, the growth in the assay with M14 melanoma is 61.6%; with HCT-15 colon, 30.8%.
Turning to `COCCN(C(=O)Cc1cccs1)C(C(=O)NCc1ccc(OC)cc1)c1ccc(C(C)C)cc1` (stereo not given), the growth in the assay on NCI-H23 lung is 86.4%; in the assay with NCI-H322M lung, 92.2%; in the assay with HOP-62 NSCLC it was 97.8%; in the assay on NCI-H460 lung, 78.2%; in the assay on HOP-92 NSCLC, -3.71% (active); in the assay on NCI-H522 lung it was 80.7%. The growth in the assay with A549/ATCC NSCLC is 87.2%; with 786-0 renal, 95%; with COLO 205 colon, 104%; in the assay on DU-145 prostate, 63.5%; in the assay with K-562 leukemia it was 77%; in the assay with MALME-3M melanoma, 72.2%. Moreover, the growth with MDA-MB-231 breast was 71.4%; in the assay with RXF 393 renal it was 88.5%; in the assay on SF-268 CNS, 57.8%; with SF-295 CNS, 84.3%; with SF-539 CNS, 93.3%; with UACC-257 melanoma, 122%. The results for the growth with M14 melanoma and in the assay with HCT-15 colon were 106% and 95.7%, respectively.
In the case of `c1ccc2c(c1)oc1cc3sccc3nc12`, the growth was 101% in the assay on NCI-H23 lung; 99.2% in the assay on NCI-H322M lung; 89.5% in the assay with HOP-62 NSCLC; 104% in the assay with NCI-H460 lung; 95.1% in the assay on HOP-92 NSCLC; 93% with NCI-H522 lung. In addition, the growth with A549/ATCC NSCLC was 102%; in the assay with 786-0 renal it was 96.1%; in the assay with COLO 205 colon, 109%; in the assay on DU-145 prostate, 114%; in the assay on K-562 leukemia, 98.1%; in the assay on MALME-3M melanoma, 102%. Further, the growth with MDA-MB-231 breast is 101%; in the assay on RXF 393 renal, 109%; in the assay with SF-268 CNS, 97.5%; in the assay on SF-295 CNS it was 108%; in the assay on SF-539 CNS it was 98.8%; in the assay with UACC-257 melanoma, 104%. Besides, the growth was 94.7% with M14 melanoma and 99.5% in the assay on HCT-15 colon.
In the case of `O=C(Nc1ccc(Cl)cc1F)c1cc(I)ccc1O`, the growth with NCI-H23 lung is 12.1%; with NCI-H322M lung, 17.8%; in the assay on HOP-62 NSCLC it was 21.9%; in the assay on NCI-H460 lung, 15.7%; in the assay with HOP-92 NSCLC it was -24.6% (active); in the assay with NCI-H522 lung it was -9.32% (active). In addition, the growth in the assay with A549/ATCC NSCLC is 17.6%; with 786-0 renal, 77.2%; with COLO 205 colon, 106%; in the assay with DU-145 prostate, 31.9%; with K-562 leukemia, 14.9%; in the assay on MALME-3M melanoma, -1.76% (active). In addition, the growth in the assay with MDA-MB-231 breast was 52.8%; with RXF 393 renal, 14.8%; in the assay on SF-268 CNS, 17.1%; in the assay with SF-295 CNS it was 48.4%; in the assay with SF-539 CNS, 16.4%; in the assay on UACC-257 melanoma, 21.9%. Moreover, the results for the growth with M14 melanoma and in the assay on HCT-15 colon were 27.9% and 25.4%, respectively.
